Measured values from PubChem BioAssay AID602282 (Johns Hopkins Ion Channel Center, 2012).
In all, about 1,100 compounds went through this assay and about 1,000 (91%) were called active.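 The calls were made as follows: active = inhibition above 3 SD of the buffer control wells (cut at about 41% in these data); inactive = the rest.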 So high a share suggests a set chosen from earlier hits. The list is a sample of the results.

experiment: inhibition of M3R-evoked calcium signal on retest – cell-based, HEK293 M3R/RGS4 inducible, calcium flux, duplicate, RGS4 activator project, confirmation (AID 602282); conditions: carbachol calcium flux Fluo4, at 10 µM, hits give high values;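 also: signal is the integrated peak-minus-minimum Fluo4 fluorescence over baseline ratio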

Compound	inhibition
Cc1ccc(SCC(=O)c2cc(C)c(OC(=S)N(C)C)c(C)c2)cc1	88.5% (active)
CCOc1ccc(C(CC(=O)O)NC(=O)COc2ccccc2)cc1 (stereo not given)	0% [the number is a placeholder, only the call stands] (inactive)
COc1ccccc1C(CNC(=O)c1cccc(NS(=O)(=O)c2ccc(Br)cc2)c1)N(C)C (stereo not given)	85% (active)
S=c1[nH]nc(-c2ccc(Cl)cc2)n1CC1CCCO1 (stereo not given)	59% (active)
CCCCCC(O)(CCN1CCCCC1)c1ccccc1 (stereo not given)	93% (active)
CCCN(CCc1ccccc1)C1CCc2c(O)cccc2C1 (stereo not given)	78% (active)
COc1ccc(/C=C(\C#N)c2c[nH]c3ccccc23)cc1	85% (active)
COc1ccc(C(=O)NC2CCCc3c2cnn3-c2cccc(C)c2C)c(OC)n1 (stereo not given)	91% (active)
CCC1CCCCN1CCCNC(=O)c1cc2c(Cl)nc3ccccc3c2s1 (stereo not given)	93.5% (active)
CCc1ccccc1NC(=O)[C@@H]1CCC(=O)N1C1OC(=O)c2c1ccc(OC)c2OC (stereo not given in full)	0% [the number is a placeholder, only the call stands] (inactive)
CN(C)CCOc1ccc(Cl)cc1C(C)(C)C	81.5% (active)
Cc1nn(C)cc1N1C(=O)c2cccc3c(N)ccc(c23)C1=O	97.5% (active)
CCC1C=C(c2ccccc2)C=CN=C1N(CC)CC (stereo not given)	84% (active)
COc1cccc(-c2cc3nc4c(c(N5CCC6(CC5)OCCO6)n3n2)CCCC4)c1	56.5% (active)
O=C(CN1CCCCCC1)Nc1ccc(S(=O)(=O)N2CCCCC2)cc1	65% (active)
CN(C)c1ccc(/C=C2\NC(=S)N(Cc3ccccc3)C2=O)cc1	79.5% (active)
O=S(=O)(c1ccc(Br)cc1)n1ccc2ccccc21	80.5% (active)
Cc1ccc(C)c(N2CCN(C(=O)CCCCCn3c(=S)[nH]c4ccc(N5CCOCC5)cc4c3=O)CC2)c1	92% (active)
COc1ccc(C(=O)Nc2nc(-c3ccc(S(=O)(=O)N4CCOCC4)cc3)cs2)cc1	85.5% (active)
OCCC1CN(Cc2ccc3nsnc3c2)CCN1C1CCCC1 (stereo not given)	82.5% (active)
COc1cc(/C=C(\C#N)c2nc3ccccc3[nH]2)ccc1O	80.5% (active)
Cc1ccccc1C(OCCN(C)C)C1CCCCC1 (stereo not given)	91% (active)
Cc1nc(N2CCN(c3ccccn3)CC2)c2c(C)c(C(=O)Nc3ccc(F)cc3)sc2n1	91% (active)
CCc1c(C)sc(NC(=O)c2ccc(Br)o2)c1C(=O)OC	69.5% (active)
OC(CN=c1sc2ccccc2n1CC(O)COc1ccccc1)COc1ccccc1 (stereo not given)	91.5% (active)

Compound	inhibition
Cc1cc2oc3ccc(NCCC4CCCN4C)cc3c(=O)c2cc1C (stereo not given)	91% (active)
N=c1c2c3c(sc2nc2n1CCCCC2)CCCC3	87% (active)
O=C(c1cccs1)C1C(c2ccc(Br)cc2)NC(=S)NC1(O)C(F)(F)F (stereo not given)	93.5% (active)
C#CC(CCN1CCCCC1)(OC)c1ccccc1 (stereo not given)	93% (active)
COc1ccc(CN2CCCC(C(=O)c3ccc(Cl)cc3)C2)cc1Cn1cncn1 (stereo not given)	93% (active)
CC(C)C(c1nnnn1CCc1ccccc1)N1CCN(C(=O)c2ccco2)CC1 (stereo not given)	87.5% (active)
Cc1cccc(-c2nc3ccc(C(=O)NCCN4CCN(C)CC4)cc3nc2-c2cccc(C)c2)c1	93.5% (active)
Cc1ccc(OCCCCN2CCCCC2)c(Br)c1	0% [the number is a placeholder, only the call stands] (inactive)
COc1ccc(-c2cc(C(=O)N(C)Cc3ccccc3)c3ccccc3n2)cc1	88.5% (active)
O=C(Cn1c(N2CCN(C/C=C/c3ccccc3)CC2)nc2ccccc21)c1ccccc1	91.5% (active)
Cc1ccc(N2C(=O)CC(Nc3cccc4ccccc34)C2=O)cc1 (stereo not given)	0% [the number is a placeholder, only the call stands] (inactive)
Cc1ccc(C)c(N2CCN(C(=O)CCCn3c(=O)c4cccn4c4cccnc43)CC2)c1	85.5% (active)
COc1cccc(CNC(=O)CCC2CCCN(Cc3ccc(OC(F)F)cc3)C2)c1 (stereo not given)	74% (active)
Cc1ccc(OS(=O)(=O)c2ccc(-c3csc(C)n3)s2)c(C)c1	82% (active)
COc1cccc(/C=N/Nc2cc(C)nc(-c3ccccc3O)n2)c1O	93.5% (active)
COC(=O)c1ccc(CN2CCC(CO)(Cc3ccc(OC)cc3)CC2)cc1	92% (active)
CCOC(=O)c1c(NC(=O)NC(C)(C)C)sc2c1CCN(C)C2	0% [the number is a placeholder, only the call stands] (inactive)
CN1CCN(C(=O)N2c3ccccc3CCc3ccccc32)CC1	90.5% (active)
Oc1ccccc1N1CCN(c2ncnc3sc(-c4ccccc4)cc23)CC1	87.5% (active)
CCOC(=O)C1=C(NC(=S)NC(=O)c2ccccc2)c2ccccc2CC1(C)C	92% (active)
COc1ccc(CN(C)C(=O)c2cc(-c3ccc(C)cc3C)nc3ccccc23)c(OC)c1OC	90% (active)
Cc1oc2c(F)c(F)c(F)c(F)c2c1S(=O)(=O)Nc1cccc(C(F)(F)F)c1	92% (active)
Cc1cccc(-c2nc(Nc3ccc(O)cc3)c3ccccc3n2)c1	80% (active)
CN(C)S(=O)(=O)N1CCC(Oc2cccc(C(=O)NCCCC3CCCC3)c2)CC1	78.5% (active)
Cc1ccnc(SCCn2c(N(C)Cc3ccccc3)nc3c2c(=O)n(C)c(=O)n3C)n1	62% (active)
